In the supplement of paper PMC9023506:
Where a name gives a salt, the structure may show the parent alone.

These compounds were tested on Danio rerio larvae (5 dpf) (assay: excitability to 1-s acoustic pulses, difference vs DMSO (percentage points (treated minus DMSO)); higher = more of the behaviour than the DMSO vehicle control). Settings: 10 µM; exposure time: 3 h pre-incubation + 3 h imaging.
Method: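 5-dpf wild-type zebrafish larvae were imaged in 96-well plates. They were treated with 190 Tocris FDA-approved drugs at 10 µM (1 µl/ml DMSO) for 3 h before and 3 h during imaging at 28.5 °C, 48 larvae per drug. Automated image analysis gave % time moving and optomotor responses. Values are drug group mean minus DMSO vehicle mean (n=844), in percentage points, for 10 behaviours.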

Compound | excitability to 1-s acoustic pulses
CN1CC[C@@H](NC(=O)Nc2ccc(C#N)cc2)C[C@@H]1c1nc2ccccc2[nH]1 | 7.99
Cc1ccccc1C(=O)Nc1ccc(C(=O)N2CCCC(O)c3cc(Cl)ccc32)c(C)c1 (stereo not given) [Tolvaptan] | 6.31
CCCc1nn(C)c2c(=O)[nH]c(-c3cc(S(=O)(=O)N4CCN(C)CC4)ccc3OCC)nc12 [Sildenafil citrate] | 4.02
CCOC(=O)N1CCC(=C2c3ccc(Cl)cc3CCc3cccnc32)CC1 [Loratidine] | -6.95
CCCC1O[C@@H]2C[C@H]3[C@@H]4CCC5=CC(=O)C=C[C@]5(C)[C@H]4[C@@H](O)C[C@]3(C)[C@]2(C(=O)CO)O1 (stereo not given in full) [Budesonide] | -1.66
C[C@@H]1C[C@H]2[C@@H]3CCC4=CC(=O)C=C[C@]4(C)[C@@]3(F)[C@@H](O)C[C@]2(C)[C@@]1(O)C(=O)CO [Dexamethasone] | -5.75
COc1ccc(-c2ccc3cc(C(=O)O)ccc3c2)cc1C12CC3CC(CC(C3)C1)C2 [Adapalene] | -0.119
CN(CCOc1ccc(NS(C)(=O)=O)cc1)CCc1ccc(NS(C)(=O)=O)cc1 [Dofetilide] | 4.42
O=C(c1ccc(OCCN2CCCCC2)cc1)c1c(-c2ccc(O)cc2)sc2cc(O)ccc12 [Raloxifene hydrochloride] | 9.93
CCCc1nc(C(C)(C)O)c(C(=O)O)n1Cc1ccc(-c2ccccc2-c2nnn[nH]2)cc1 [Olmesartan] | -0.185
CC(C)CN(C[C@@H](O)[C@H](Cc1ccccc1)NC(=O)O[C@H]1CO[C@H]2OCC[C@H]21)S(=O)(=O)c1ccc(N)cc1 [Darunavir] | -1.74
COc1ccccc1Oc1c(NS(=O)(=O)c2ccc(C(C)(C)C)cc2)nc(-c2ncccn2)nc1OCCO [Bosentan] | -1.1
CN/C(=N\CCSCc1nc[nH]c1C)NC#N [Cimetidine] | -2.12
CCCCNc1cc(C(=O)O)cc(S(N)(=O)=O)c1Oc1ccccc1 [Bumetanide] | 3.02
CNS(=O)(=O)Cc1ccc2[nH]cc(CCN(C)C)c2c1 [Sumatriptan succinate] | -8.18
CC(C)C(=O)Nc1ccc([N+](=O)[O-])c(C(F)(F)F)c1 [Flutamide] | -5.4
CC(=O)S[C@@H]1CC2=CC(=O)CC[C@]2(C)[C@H]2CC[C@@]3(C)[C@@H](CC[C@@]34CCC(=O)O4)[C@H]12 [Spironolactone] | 1.36
OC(CNCC(O)C1CCc2cc(F)ccc2O1)C1CCc2cc(F)ccc2O1 (stereo not given) [Nebivolol hydrochloride] | 15.9
COc1cc2nc(N3CCN(C(=O)C4COc5ccccc5O4)CC3)nc(N)c2cc1OC (stereo not given) [Doxazosin mesylate] | 20.8
CC(C)c1nc(N(C)S(C)(=O)=O)nc(-c2ccc(F)cc2)c1/C=C/[C@@H](O)C[C@@H](O)CC(=O)O [Rosuvastatin calcium] | -0.497

Compound | excitability to 1-s acoustic pulses
CCOC(=O)C1=C(C)NC(C)=C(C(=O)OC)C1c1cccc(Cl)c1Cl (stereo not given) [Felodipine] | -13.3
CCCCCOC(=O)Nc1nc(=O)n([C@@H]2O[C@H](C)[C@@H](O)[C@H]2O)cc1F [Capecitabine] | 4.17
CN1CCN(CCCN2c3ccccc3Sc3ccc(Cl)cc32)CC1 [Prochlorperazine dimaleate] | 23.6
O=C(O[C@@H]1C[C@@H]2C[C@H]3C[C@H](C1)N2CC3=O)c1c[nH]c2ccccc12 [Dolasetron mesylate] | 9.61
CC(=O)Oc1ccccc1C(=O)O [Aspirin] | 10.2
Nc1cccc2c1CN(C1CCC(=O)NC1=O)C2=O (stereo not given) [Lenalidomide] | -2.77
O=C1CCc2cc(OCCCCc3nnnn3C3CCCCC3)ccc2N1 [Cilostazol] | 6.57
CCN(Cc1ccncc1)C(=O)C(CO)c1ccccc1 (stereo not given) [Tropicamide] | 0.232
Nc1ncn([C@@H]2O[C@H](CO)[C@@H](O)[C@H]2O)c(=O)n1 [5-Azacytidine] | -3.59
COc1cc2ncnc(Nc3ccc(F)c(Cl)c3)c2cc1OCCCN1CCOCC1 [Iressa] | 18
CC(C)Nc1cccnc1N1CCN(C(=O)c2cc3cc(NS(C)(=O)=O)ccc3[nH]2)CC1 [Delavirdine mesylate] | 0.884
Cc1nnc(C(C)C)n1C1C[C@H]2CC[C@@H](C1)N2CC[C@H](NC(=O)C1CCC(F)(F)CC1)c1ccccc1 (stereo in doubt) [Maraviroc] | 8.65
COc1c(C)c2c(c(O)c1C/C=C(\C)CCC(=O)OCCN1CCOCC1)C(=O)OC2 [Mycophenolate mofetil] | 0.817
COc1ccc([C@@H]2Sc3ccccc3N(CCN(C)C)C(=O)[C@@H]2OC(C)=O)cc1 [Diltiazem hydrochloride] | 1.38
C#CCN[C@@H]1CCc2ccccc21 [Rasagiline mesylate] | -3.66
NC(=O)N1c2ccccc2C=Cc2ccccc21 [Carbamazepine] | -0.497
CN(C)CCc1c[nH]c2ccc(Cn3cncn3)cc12 [Rizatriptan benzoate] | -3.58
CN1CC2c3ccccc3Oc3ccc(Cl)cc3C2C1 (stereo not given) [Asenapine maleate] | 15
Cc1c(-c2ccc(O)cc2)n(Cc2ccc(OCCN3CCCCCC3)cc2)c2ccc(O)cc12 [Bazedoxifene acetate] | 16
CCCCC1=NC2(CCCC2)C(=O)N1Cc1ccc(-c2ccccc2-c2nnn[nH]2)cc1 [Irbesartan] | -3.79
